Experimental data published in PMC13494018.

B1: design_606_b60ff77f-1541-4e5f-8260-46d5e5f6b85e_580_dldesign_0_cycle1_af2pred (protein)
chain: MTEEEKKEAEKKAEEIKKLGKELAKKVLNSKDAEKEVKKAKKELREKGKKLAEAGNPEAKKIISKAVSEAYQLLNEAEWKNLK
B2: design_606_b60ff77f-1541-4e5f-8260-46d5e5f6b85e_762_dldesign_0_cycle1_af2pred (protein)
chain: SEEEKKIKELAKEMEEVGKEAAEAGKKNPEEGKKLRDIMIKLANEAVALAEKLGLEEEAKKIKEKAAELSAKAYEAIAENLA
B3: design_606_b60ff77f-1541-4e5f-8260-46d5e5f6b85e_200_dldesign_0_cycle1_af2pred (protein)
chain: EEEKLIADSAKEVDAAADKAMDAMAKNKEAAKAAKAELEALAAKFKELAEKGSPEVAKKMNLAAKTMKRFAELLKKAAS
B4: design_606_b60ff77f-1541-4e5f-8260-46d5e5f6b85e_370_dldesign_0_cycle1_af2pred (protein)
chain: DLVKEASKLSGQAYEYKAAADVGVLNKEELKAGAEIAKKAAELAKKIAKETTPEEAKKYLKQAETMKKIAEYLEKKAQEL
B5: design_606_b60ff77f-1541-4e5f-8260-46d5e5f6b85e_411_dldesign_0_cycle1_af2pred (protein)
chain: MEEELEKEKKEAEKFLEETKKIAEEAVKRAESGEDIAGAAHELYELKSEAEYLAKTSSPEAAKLYKEAAKIAKEALEEVRKRGKERKA
B6: design_606_b60ff77f-1541-4e5f-8260-46d5e5f6b85e_364_dldesign_0_cycle1_af2pred (protein)
chain: AEARDKAILEKAKKETEELAKKAEELAKKGAKKEEIEKVIKEIRKVGKEYAAKASPEVAPEILTIAGDAVAEAKGAYQEAKIK
B7: design_606_b60ff77f-1541-4e5f-8260-46d5e5f6b85e_842_dldesign_0_cycle1_af2pred (protein)
chain: MEEAKKKITELAEAAAAADPETAKKLLAEASRYLIDYISKNKLDSETISELVSYLKEKGKEALAQAKAKEAAA
B8: design_606_b60ff77f-1541-4e5f-8260-46d5e5f6b85e_600_dldesign_0_cycle1_af2pred (protein)
chain: AAAAEAKGKKINELRIEANDYAYEHEINSSNPELSKAYKEEAEKKIKEAEKIDPEGGKRIKKSFESIEEHVKKNL
B9: design_606_b60ff77f-1541-4e5f-8260-46d5e5f6b85e_733_dldesign_0_cycle1_af2pred (protein)
chain: DAATQKKASEAAAEAHEAAAEFTNKLKDKELKDKIKEIVREAIEKGKAATPEEALKIFTEAKKKIEDAAKKYA
B10: design_606_b60ff77f-1541-4e5f-8260-46d5e5f6b85e_888_dldesign_0_cycle1_af2pred (protein)
chain: EVEKLIKEVKEAGEKAAKADPDIADYIKNAVKTAEELMTKNAADLEKVKEIAEKAINTFKRIIENAEKAKELEAK
B11: design_606_b60ff77f-1541-4e5f-8260-46d5e5f6b85e_898_dldesign_0_cycle1_af2pred (protein)
chain: MNITEKVAAAAQAALAALADPATAVAALSAARFTALDLVSEDIEAGEVAIEIFEKGDAGSRRVARIIRSHVEALKRN
B12: design_606_b60ff77f-1541-4e5f-8260-46d5e5f6b85e_64_dldesign_0_cycle1_af2pred (protein)
chain: GSSEEAERDSRLVSEMVRAARAGAEAAARLPPAEAARYRAELAALVAAMYDALGAGSPAAEEYVARVRALAAEIAARAAAA
B13: design_606_b60ff77f-1541-4e5f-8260-46d5e5f6b85e_724_dldesign_0_cycle1_af2pred (protein)
chain: AAAQKAAEAAATLYENSNEAIWLAKKEGAKGAVEGKKLLEKGVAAAEAAAKEASPEDAAKLKKLAESRKERTEKAIKKALA
B14: design_606_b60ff77f-1541-4e5f-8260-46d5e5f6b85e_637_dldesign_0_cycle1_af2pred (protein)
chain: MEEEEERRRVLEIAREDAEEALAKAKAAAEKGELDGVAIGLARGNASVLDEETGKKVREAADKVEAAAKAAQAAK
B15: design_605_6ebdab39-eaab-4492-afcb-164e20c3b25e_2479_dldesign_0_cycle1_af2pred (protein)
chain: MKEASEAAAKAYEYMAEALYYGKKASEEAAKEAEKAAKEVKELLKKAREAAKEGKYEEAKKLAEEAYKLAKETYEKLKKELEKKKA
B16: design_606_b60ff77f-1541-4e5f-8260-46d5e5f6b85e_148_dldesign_0_cycle1_af2pred (protein)
chain: NPKIEGEAALTRAEGAYESAKALPPEKAAEAYRKAAEIAKKQAEEAEKAGEEAKPYAEKIRKIAKEAEKKAKELEKA
B17: design_606_b60ff77f-1541-4e5f-8260-46d5e5f6b85e_118_dldesign_0_cycle1_af2pred (protein)
chain: MLEEVKEKAKELKAAKGTPEEKLKLAREARELFRRAREELSARGATPEEAEAMHELRQAAAELEAEAKRELKE
B18: design_606_b60ff77f-1541-4e5f-8260-46d5e5f6b85e_490_dldesign_0_cycle1_af2pred (protein)
chain: MEAAKEAAKKVLELADLSAEASAEDFPEVEKKAEEALKFAEEVAKEDPEAGEKAKRTVKRILEDTRKAVEK
B19: design_606_b60ff77f-1541-4e5f-8260-46d5e5f6b85e_905_dldesign_0_cycle1_af2pred (protein)
chain: DNEEKKKELKEEAEKYKEELLKEKDEALKAGDFESAIFISKKAVKIKKLEEEGKKGNKEEVEKKKEEIKKEAKEALEFYKKNKE

Target: VTCN1, Q7Z7D3
Sequence (Q7Z7D3 whole entry): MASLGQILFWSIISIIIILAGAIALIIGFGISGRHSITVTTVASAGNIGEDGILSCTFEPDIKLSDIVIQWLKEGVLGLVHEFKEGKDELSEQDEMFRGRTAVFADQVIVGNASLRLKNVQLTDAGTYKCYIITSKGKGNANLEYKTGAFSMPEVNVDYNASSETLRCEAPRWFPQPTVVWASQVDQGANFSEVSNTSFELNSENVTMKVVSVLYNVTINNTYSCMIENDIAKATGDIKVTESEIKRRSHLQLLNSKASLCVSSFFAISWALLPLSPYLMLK

Binding in a display sort, inactive:
B1 not found, B2 not found, B3 not found, B4 not found, B5 not found, B6 not found, B7 not found, B8 not found, B9 not found, B10 not found, B11 not found, B12 not found, B13 not found, B14 not found, B15 not found, B16 not found, B17 not found, B18 not found, B19 not found
